NALP1 inh: NALP1 inflammasome inhibitors in reconstituted yeast, colorimetric, S. cerevisiae, triplicate retest | actives 0.61% (n = 280,000) | inhibition, % at 10 µM | S. cerevisiae NALP1/ASC/caspase-1 growth, X-gal OD620, 72 h | AID 2071, 2009; in the data active = inhibition mostly above about 24%, no sharp cut-off; inactive = mostly below about 32%
NLRP3 yeast inh: NALP3 inflammasome inhibitors in reconstituted yeast, primary screen, luminescence, uHTS. Yeast reconstituted NLRP3/ASC/caspase-1, beta-gal luminescence, 24 h. inhibition, % at 10 µM. actives 0.39% (n = 330,000);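 active = inhibition of 50% or more; inactive = inhibition below 50%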;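 note: plate controls were induced DMSO wells for no effect and uninduced yeast grown without galactose for full effect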
tim23-1 inh: growth inhibitors of tim23-1 mutant yeast, primary screen, luminescence, uHTS; S. cerevisiae tim23-1 growth, BacTiter-Glo luminescence, 24 h; inhibition, % at 20 µM; actives 1.3% (n = 330,000); AID 463212, 2010;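 active = growth inhibition of the mutant yeast at or above 50%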;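 note: temperature-sensitive mutant grown at 25 °C; plate controls were DMSO-treated mutant yeast for no effect and medium wells lacking yeast for full effect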
PfHsp90 set2: growth inhibition of PfHsp90-expressing yeast, primary screen, antimalarial PfHsp90 inhibitor project, S. cerevisiae, BacTiter-Glo luminescence, single point, set 2; BacTiter-Glo ATP, 48 h; yeast lacking PDR1 and PDR3 efflux regulators; inhibition, % at 9.4 µM; actives 0.32% (n = 310,000); AID 504621, 2011;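 active = every replicate shows inhibition above about 80%, whatever the replicate mean, limit read from the data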;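 note: 0% = DMSO neutral controls and 100% = 20 µM radicicol positive controls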
TIM10 inh: growth inhibitors of isogenic TIM10 control yeast, primary screen, counter-screen for tim10-1 yeast inhibitor project, luminescence, uHTS; S. cerevisiae TIM10 strain growth, BacTiter-Glo luminescence, 24 h; AID 463195, 2010; inhibition, % at 10 µM; actives 1.4% (n = 330,000);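 active = inhibition of 40% or more at the single tested concentration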;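 note: wild-type TIM10 isogenic control strain grown at permissive 25 °C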
tim10-1 inh: growth inhibitors of tim10-1 mutant yeast, primary screen, luminescence, uHTS; actives 2.2% (n = 330,000); inhibition, % at 20 µM; S. cerevisiae tim10-1 ts strain growth, BacTiter-Glo, 24 h;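 active = inhibition of at least 40%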;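 note: mutant grown at 25 °C; 0% = DMSO wells with yeast and 100% = wells holding no yeast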
tim10-1 confirm: growth inhibitors of tim10-1 mutant yeast, confirmation, single concentration, luminescence, S. cerevisiae. shares compounds with tim10-1 inh. S. cerevisiae tim10-1 ts strain growth, BacTiter-Glo, 24 h. inhibition, % at 20 µM. actives 56% (n = 7,400);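 active = inhibition of yeast growth at or above a set limit in either of two repeat tests at 20 µM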;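 note: tim10-1 mutant grown at permissive 25 °C to find synthetic lethal compounds; 0% = DMSO yeast wells and 100% = medium wells without yeast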
tim10 confirm: growth inhibitors of wild-type TIM10 yeast, confirmation, counter-screen for tim10-1 synthetic lethality project, single concentration, luminescence, S. cerevisiae. S. cerevisiae tim10 strain growth, BacTiter-Glo luminescence, 24 h. actives 63% (n = 4,600). inhibition, % at 10 µM. shares compounds with TIM10 inh;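 active = inhibition of yeast growth at or above a set limit in either of two replicates at 10 µM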;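 note: this counterscreen used the strain with wild-type TIM10; 0% = yeast with DMSO and 100% = medium wells lacking yeast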
tim23-1 confirm: tim23-1 mutant yeast growth inhibitors, confirmation, luminescence, single concentration; shares compounds with tim23-1 inh; actives 83% (n = 4,400); AID 463218, 2010; inhibition, % at 20 µM; S. cerevisiae tim23-1 growth, BacTiter-Glo luminescence, 24 h;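 active = inhibition above about 39% in either of two replicate wells at 20 µM, limit read from the data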;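 note: temperature-sensitive tim23-1 mutant grown at 25 °C; 0% = DMSO wells with yeast and 100% = medium wells without yeast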
* = called active by the depositor; · = no result given. Shown are actives, neighbours in structure and some others; about 4.2% of the full set was active somewhere.

SMILES	NALP1 inh	NLRP3 yeast inh	tim23-1 inh	PfHsp90 set2	TIM10 inh	tim10-1 inh	tim10-1 confirm	tim10 confirm	tim23-1 confirm
O=C(NC(=S)Nc1cccc(C(F)(F)F)c1)c1ccc2nonc2c1	-8	17	56*	·	27	51*	22	·	63*
Cc1ccc(-n2c(C)cc3c2CC(C)(C)CC3=O)cc1C	4	6	42	0	17	32	·	·	·
CC(C)(C)C(=O)O/N=C(\N)COc1cccc(Cl)c1	·	18	80*	-7	67*	40*	28	74*	69*
O=C(O)c1cc(-c2ccc(/C=C3\NC(=O)N(c4ccc(Cl)cc4)C3=O)o2)ccc1Cl	15	12	21	-10	14	12	·	·	·
Cc1csc(NC(=O)C2CCCN(S(=O)(=O)c3ccc(Br)s3)C2)n1 (stereo not given)	15	6	55*	13	2	46*	38*	·	51*
COc1c(C)cc(Br)cc1C(=O)NC(=S)NCc1ccco1	-5	33	23	-15	-16	-2	·	·	·
O=C(ON=C1CCN(c2ccc([N+](=O)[O-])cc2)CC1)c1ccccc1	-20	14	64*	-25	52*	47*	24	60*	60*
CC1(C)CCC(=NNC(N)=S)CC1	·	·	·	-21	·	·	·	·	·
COc1cc(C(=O)N/N=C/c2coc3ccc(Cl)cc3c2=O)ccc1O	15	12	81*	16	35	52*	8	·	49*
CCOC(=O)/C(=C\c1ccc(Cl)cc1)c1nc2sc(C)c(C)c2c(=O)[nH]1	44*	28	72*	-46	44*	48*	49*	13	61*
COc1cccc(/C=C2\SC(=S)N(CCCC(=O)N3CCCC3)C2=O)c1	4	23	58*	1	33	42*	23	·	51*
CC(C)(C)c1ccc(CN2N=Nc3ccccc3S2(=O)=O)cc1	12	11	63*	5	60*	72*	64*	-1	28
CCOCCCN(C)C1CCN(C(=O)c2oc3ccccc3c2NC(=O)COc2ccc(F)cc2)CC1	21	19	-17	5	3	-2	·	·	·
COc1ccc(-c2cc3ccccc3oc2=O)cc1NC(=O)c1ccc([N+](=O)[O-])o1	16	16	70*	·	62*	66*	64*	72*	41*
Cn1cc([N+](=O)[O-])c(C(=O)Nc2sc3c(c2C#N)CCC3)n1	14	-3	56*	16	31	45*	34*	·	48*
CNC(=S)/N=C/NOCc1ccc(Cl)cc1Cl	16	20	58*	-34	51*	66*	47*	62*	66*
O=C(Nc1ncc2c(n1)-c1ccccc1OC2)c1ccc(F)cc1	9	9	40	·	24	33	·	·	·
CN(C(=O)COC(=O)c1cccc(F)c1)c1ccccc1	-11	18	31	0	-5	27	·	·	·
CC(Nc1nc(-c2ccccc2)nc2ccccc12)c1ccccc1 (stereo not given)	12	19	58*	13	29	44*	-27	·	33
CN(CC(=O)Nc1c(Cl)cccc1Cl)C(=O)c1ccc2ccccc2n1	·	30	11	-2	3	11	·	·	·
COc1ccc(C(CNC(=O)CNC(=O)c2cccc(C)c2)N2CCCCC2)cc1 (stereo not given)	·	·	·	-33	·	·	·	·	·
N/C(=N\OC(=O)c1cc(-c2ccccc2)nc2ccccc12)c1ccc(Cl)cc1	-6	-14	70*	-1	89*	59*	44*	87*	42*
O=C(CNC(=O)OCc1ccccc1)OC(c1ccccc1)c1ccccc1	·	·	·	-9	·	·	·	·	·
CCn1c(/C=C2\C(=O)N(C)c3ccccc32)nc2ccccc2c1=O	4	14	52*	-17	43*	45*	39*	25	52*
O=C1Nc2ccccc2/C1=C/C(=O)c1cccs1	-36	30	55*	-29	68*	51*	60*	93*	-42
SMILES	NALP1 inh	NLRP3 yeast inh	tim23-1 inh	PfHsp90 set2	TIM10 inh	tim10-1 inh	tim10-1 confirm	tim10 confirm	tim23-1 confirm
Cc1ccccc1C(=O)O/N=C(\N)Cc1cccs1	15	23	77*	-33	90*	67*	70*	69*	80*
CC(=O)OCCN(C)c1cc(SC(C)C)c2nonc2c1[N+](=O)[O-]	7	6	-13	·	-4	1	·	·	·
CN(CC(=O)Nc1ccc(Cl)c(C(F)(F)F)c1)C(=O)CNC(=O)C1CCCCC1	·	8	0	15	-1	12	·	·	·
COc1ccc(N2CCN(C(=O)NC3CC(=O)N(c4ccc(OC)cc4)C3)CC2)cc1 (stereo not given)	-6	12	5	11	9	-4	·	·	·
N/C(Cc1cccc2ccccc12)=N\OC(=O)c1ccc(Br)o1	24	·	·	·	·	·	·	·	·
Cc1c(NC(=O)c2ccc([N+](=O)[O-])o2)cccc1-c1nc2ncccc2o1	10	13	53*	-15	47*	49*	48*	53*	64*
O=C(CNC(=O)CNC(=O)c1ccc(Cl)cc1Cl)NCc1cccc(Cl)c1	5	25	3	23	13	-11	·	·	·
Cc1cc(C)n(CC(O)Cn2c3ccc(Cl)cc3c3cc(Cl)ccc32)c(=O)n1 (stereo not given)	19	8	54*	-5	61*	57*	54*	56*	47*
Nc1ccc(-n2cnc3cc([N+](=O)[O-])ccc32)cc1	10	34	11	-1	7	10	·	·	·
CCCc1ccc(OCC(=O)NNC(=O)c2cccnc2)cc1	-4	6	11	6	3	9	·	·	·
COc1cccc(/C=C/C(=O)c2cccc([N+](=O)[O-])c2)c1OC	4	-4	61*	-33	36	43*	44*	·	56*
COc1ccc(Nc2nc(OC)nc(OC)n2)cc1	8	19	15	1	-4	14	·	·	·
O=C(N/N=C/c1cc(Cl)ccc1O)c1ccccc1Br	-1	24	65*	-4	54*	42*	12	32*	59*

Screening data deposited in PubChem by several laboratories.
